Screens as filed in PubChem BioAssay.
Sampled rows, rich in hits. Any-hit rate of the full collection: about 19%.
TDP1 cell CPT: DT40-hTDP1 cell growth loss with CPT. AID 686979. Potency, µM (doses to about 46.2 µM), for the others: at the top dose activity change, negative = growth inhibition, usual class: inhibitors. 420,000 tested, 12% active. chicken DT40 Tdp1-/-;hTDP1 cells + 20 nM CPT, ATP luminescence, 48 h; also: potency is read from the fitted curve at half-maximal effect; % is scaled to controls: 0 for no effect and ±100 for the full control effect; nearly all actives have a fitted effect of over 55% in size
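Cell growth measured by CellTiter-Glo luminescence after a minimum 48 h, 37 C compound exposure with 20 nM CPT in Tdp1-knockout DT40 cells stably expressing hTDP1, seeded 400/well; qHTS titration format.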
TDP1 cell noCPT: qHTS for Inhibitors of human tyrosyl-DNA phosphodiesterase 1 (TDP1): qHTS in cells in absence of CPT. DT40 Tdp1-/- hTDP1 cells, no CPT, ATP luminescence, 48 h. Potency, µM (doses to about 46.2 µM), without a hit: at the top dose activity change, negative = growth inhibition, actives largely listed as inhibitors. 420,000 tested, 15% active. AID 686978, 2013; also: potency is read from the fitted curve at half-maximal effect; % is scaled to controls: 0 for no effect and ±100 for the full control effect; nearly all actives have a fitted effect of over 55% in size
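DT40 Tdp1-/-;hTDP1 cells, no CPT (DMSO vehicle only), 400 cells/well; compounds pin-transferred; ≥48 hr, 37 °C; CellTiter-Glo 30 min RT dark, luminescence read.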
IL-1B inflam inh: inflammasome signaling inhibition, IL-1 beta readout. THP-1 LPS/ATP IL-1B secretion, AlphaLISA, 16 h; hits give low values. activity change, % at 57.5 µM. 360,000 tested, 4.7% active. AID 743279; in the data active = activity change below about -50%; inconclusive = mostly about -30% to -49%; also: % is scaled to controls: 0 for no effect and ±100 for the full control effect
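THP-1 cells pretreated 1 hr with compounds (up to 57.5 uM final), then stimulated with LPS (250 ng/mL final) plus ATP (1.25 mM final); secreted IL-1B measured by AlphaLISA after 16 hr, decreased signal indicating inhibition.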
TGFb inhibitor: TGF-b pathway inhibition; HepG2 CAGA-GFP TGF-b/SMAD3 reporter, GFP fluorescence, 18 h; TGF-beta stimulated, 500 pg/mL final; Potency, µM (titrated, usually from 46.1 µM), for inactives: top-dose activity, negative = inhibition, actives largely listed as inhibitors; 410,000 tested, 1.2% active; AID 588855; also: potency is read from the fitted curve at half-maximal effect; % is scaled to controls: 0 for no effect and ±100 for the full control effect; nearly all actives have a fitted effect of over 65% in size
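First, reporter cells (HEPG2 CAGA-GFP) rested 2 h at 37 degrees C. Next, compounds were pinned in and TGF-beta added to 500 pg/mL final. After 18 h, GFP was imaged per cell and summed per well.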
TDP1 block: inhibitors of human tyrosyl-DNA phosphodiesterase TDP1; Q9NUW8; recombinant TDP1, AlphaScreen DNA substrate cleavage; Potency, µM (highest dose often 130 µM), without a hit: at the top dose activity change, negative = inhibition, hits mostly inhibitors; 350,000 tested, 0.28% active; AID 485290; also: potency is read from the fitted curve at half-maximal effect; % is scaled to controls: 0 for no effect and ±100 for the full control effect; nearly all actives have a fitted effect of over 40% in size
Target sequence (Q9NUW8 whole entry, looked up): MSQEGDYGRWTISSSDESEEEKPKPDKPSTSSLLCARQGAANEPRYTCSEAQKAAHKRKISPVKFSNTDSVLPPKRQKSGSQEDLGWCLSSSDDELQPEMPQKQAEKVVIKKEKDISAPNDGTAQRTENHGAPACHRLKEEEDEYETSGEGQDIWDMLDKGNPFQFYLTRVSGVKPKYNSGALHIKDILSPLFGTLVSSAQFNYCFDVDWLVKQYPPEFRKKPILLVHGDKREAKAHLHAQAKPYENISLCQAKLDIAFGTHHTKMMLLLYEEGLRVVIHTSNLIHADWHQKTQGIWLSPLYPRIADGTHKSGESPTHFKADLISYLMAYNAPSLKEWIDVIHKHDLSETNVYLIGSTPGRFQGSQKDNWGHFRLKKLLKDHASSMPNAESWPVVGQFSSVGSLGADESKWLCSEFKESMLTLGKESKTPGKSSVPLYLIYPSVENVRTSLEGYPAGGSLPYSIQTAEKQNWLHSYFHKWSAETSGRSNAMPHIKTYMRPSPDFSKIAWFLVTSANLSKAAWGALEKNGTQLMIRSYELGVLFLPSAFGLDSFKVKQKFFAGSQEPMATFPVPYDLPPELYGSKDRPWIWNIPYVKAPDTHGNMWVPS
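Enzyme-compound mixtures sat 15 min at room temperature, followed by a 5 min reaction with 15 nM final substrate and 10 min with AlphaScreen beads. Recombinant human Tdp1 was used at 1 nM final.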
HepG2 tox: counter-screen for TGF-b inhibitors: cytotoxicity in HepG2 cells. HepG2 CAGA-GFP viability, ATP luminescence, 18 h. Potency, µM (highest dose often 46.1 µM), for the others: top-dose activity change, negative = cytotoxicity, actives largely listed as cytotoxic. 410,000 tested, 0.76% active; also: potency is read from the fitted curve at half-maximal effect
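CellTiter-Glo luminescence gave cytotoxicity after 18 hours at 37 degrees C. The cells were HepG2 CAGA-GFP in 1% FBS DMEM, stimulated with 500 pg/mL TGF-beta after compound addition. %Activity was normalised to no-cell wells (complete cell-killing) and DMSO (no toxicity), and curves were fitted and classified.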
* hit, by the source's call; ? = inconclusive; . = not tested or not shown; [ ] = dose if it differs, or a comment. Unless noted, calls follow the shape of the dose curve; as a rule, active = well fitted curve in the direction sought with a large enough effect; inconclusive = small, poorly fitted or top-dose-only effect, or another doubt; inactive = no such curve, though single readings can be large; an effect the other way counts as inactive or inconclusive.

SMILES	TDP1 cell CPT	TDP1 cell noCPT	IL-1B inflam inh	TGFb inhibitor	TDP1 block	HepG2 tox
CCC(C)c1ccc(NC(=O)c2[nH]c(C)c(C(C)=O)c2C)cc1 (stereo not given)	?	?	-15	-14%	7%	-8%
c1nc(Nc2ccc(N3CCOCC3)cc2)c2ccsc2n1	?	?	-10	9%	8%	26%
CCOC(=O)c1cc(S(=O)(=O)NCc2ccc(OC)cc2)[nH]n1	-14%	-23%	.	1%	2%	3%
CCN(CC(=O)Nc1c(F)cccc1F)C(=O)c1ccc(S(=O)(=O)NCc2ccco2)cc1	?	?	10	?	.	-4%
Cc1cccc(OCC(=O)Nc2ccccc2C(=O)OCc2cc(=O)n3nc(C4CC4)sc3n2)c1	-16%	-17%	.	6%	1%	6%
O=[N+]([O-])c1cccc(-c2nnn(C34CC5CC(CC(C5)C3)C4)n2)c1	?	18µM*	-19	3%	1%	-28%
CC(=O)c1cccc(NC(=O)CN(c2cc(C)cc(C)c2)S(=O)(=O)c2c(C)noc2C)c1	16µM*	18µM*	.	?	7%	-31%
Cc1ccccc1Cn1c(=O)n(CCc2ccccc2)c(=O)c2sc3ccccc3c21	0%	-4%	.	-8%	9%	2%
COC(=O)C[C@H]1c2cc(F)ccc2S(=O)(=O)N1c1ccc(N(C)C)cc1	?	13µM*	25	11%	.	3%
CCOC(=O)c1c(C)c(C(=O)Nc2cc(OC)ccc2OC)c(C)n1CC	6.5µM*	18µM*	-2	-2%	10%	-26%
S=c1[nH]nc(-c2cc(-c3ccsc3)n[nH]2)n1-c1cccc2ccccc12	?	29µM*	0	?	5%	-1%
COc1ccc(C(CNC(=O)c2cccc(S(=O)(=O)N(C)c3ccccc3)c2)N2CCCC2)cc1 (stereo not given)	?	4.1µM*	-29	-7%	1%	-32%
CCOc1ccc(NC(=O)c2sc3nc(N4CCOCC4)c4c(c3c2N)CCCC4)cc1	?	?	4	-6%	1%	3%
CC1CCN(S(=O)(=O)c2ccc(NC(=O)Cn3nnc(-c4ccccc4)n3)cc2)CC1	?	?	-3	?	5%	-71%
CCCN1C2CCCC1CC(NC(=O)Nc1ccc(C(C)C)cc1)C2 (stereo not given)	23µM*	?	11	7%	1%	-23%
CC1CC(c2ccccc2)n2nc(NC(=O)c3ccco3)nc2N1 (stereo not given)	2%	-4%	-11	-15%	-2%	-4%
CCCCCCC1(C)NC(c2ccc3c(c2)OCO3)=CC(c2cc(Br)ccc2O)N1 (stereo not given)	.	.	.	?	1%	-37%
CC1=C(n2nnc([N+](=O)[O-])n2)C(c2cccnc2)C(C#N)=C(N)O1 (stereo not given)	9.2µM*	?	?	?	-5%	-12%
Cc1cccc2c(N3CCCC3)nc(CNS(=O)(=O)c3ccccc3Cl)nc12	-13%[9.04 µM]	-29%	.	.	.	.
COCCCn1c(=N)c(C(N)=S)cc2c(=O)n3cccc(C)c3nc21	18µM*	23µM*	-68*	-2%	.	-16%
Cc1nc2c(-c3ccccc3)c(C)nn2c(C)c1CCC(=O)NC(C)c1ccccc1 (stereo not given)	-25%	?	.	?	-3%	-7%
Cc1ccc(N2CCN(C(=O)c3cc4cc5ccc(C)cc5nc4s3)CC2C)cc1 (stereo not given)	0%	-2%	.	?	-2%	-4%
O=S(=O)(c1ccc2c(c1)OCO2)N1CCN(S(=O)(=O)c2c(F)cccc2F)CC1	.	.	.	.	0%	.
O=C(Nc1ccn(Cc2ccccc2F)n1)c1ccc(COc2ccc(Br)cc2)cc1	11µM*	?	-27	-17%	1%	-47%
CCOC(=O)c1cccc(Nc2c3c(nc4ccccc24)CCC3)c1	?	13µM*	.	?	5%	-40%
CCOc1ccc(CCNC(=O)COC(=O)Cn2nc(C)c([N+](=O)[O-])c2C)cc1OCC	-6%	4%	9	-2%	.	-11%
